In PubChem BioAssay (NCATS):
“And” between values parts separate entries of the source, which are not always exact repeats. Equal values may be shown once. Inconclusive results are not listed. Where a structure was tested more than once in an assay, its records may differ in their call. The source made the active and inactive calls. The call rests on the fitted dose curve; in most records, active means well fitted curve in the direction sought with a large enough effect; inconclusive means small, poorly fitted or top-dose-only effect, or another doubt; inactive means no such curve, though single readings can be large; an effect the other way counts as inactive or inconclusive.

Experiments:
[1] = system: CRL-7250; experiment: Cytotoxic Profiling of Annotated Libraries Using Quantitative High-Throughput Screening (AID 1296008); details: Five cell lines viability, CellTiter-Glo ATP luminescence, 48-72 h; max response: hits give low values; further: nearly all actives have a fitted effect of over 60% in size; further: potency means the concentration at half of the fitted maximal effect; on max response: on the % scale 0 is the no-effect control and ±100 the full control effect
In short: (§1)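 Cells exposed to compounds for 48 or 72 hr at 37 degrees Celsius. Viability read as ATP-coupled luminescence with CellTiter-Glo after 10 min at room temperature.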

[2] = system: HEK293; experiment: as above; details: Five cell lines viability, CellTiter-Glo ATP luminescence, 48-72 h; max response: hits give low values
In short: as §1

[3] = system: HaCat; experiment: as above; details: Five cell lines viability, CellTiter-Glo ATP luminescence, 48-72 h; max response: hits give low values
In short: as §1

[4] = system: KB-3-1; experiment: as above; details: Five cell lines viability, CellTiter-Glo ATP luminescence, 48-72 h; max response: hits give low values
In short: as §1

[5] = system: NIH3T3; experiment: as above; details: Five cell lines viability, CellTiter-Glo ATP luminescence, 48-72 h; max response: hits give low values
In short: as §1

[6] = system: HACAT; experiment: qHTS assay to identify novel small-molecules to repurpose for Merkel cell carcinoma treatment (AID 1296009); details: MCC and control cell lines, CellTiter-Glo viability, 72 h; at 44.8 µM (top of the series) unless noted; further: nearly all actives have a fitted effect of over 60% in size; further: potency means the concentration at half of the fitted maximal effect
In short: (§2)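 Cells were incubated with compound for 72 hr at 37 degree celsius before CellTiter-Glo addition. Luminescence was normalized with no-cell wells as full cytotoxicity and DMSO as baseline.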

[7] = system: MCC-13; experiment: as above; details: MCC and control cell lines, CellTiter-Glo viability, 72 h; series mostly up to 46 µM
In short: as §2

[8] = system: MKL-1; experiment: as above; details: MCC and control cell lines, CellTiter-Glo viability, 72 h; series mostly up to 46 µM
In short: as §2

[9] = system: MKL-2; experiment: as above; details: MCC and control cell lines, CellTiter-Glo viability, 72 h; series mostly up to 46 µM
In short: as §2

[10] = system: UISO; experiment: as above; details: MCC and control cell lines, CellTiter-Glo viability, 72 h; series mostly up to 46 µM
In short: as §2

[11] = system: WaGa; experiment: as above; details: MCC and control cell lines, CellTiter-Glo viability, 72 h; series mostly up to 46 µM
In short: as §2

[12] = system: TAB109; experiment: qHTS profiling for inhibitors of Plasmodium falciparum proliferation (AID 504749); details: P. falciparum in erythrocytes, SYBR Green DNA, 72 h; series mostly up to 28.7 µM
In short: (§3)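 Readout was DNA-dye fluorescence from lysed cultures, ex 485/em 535 nm. Parasitized red cells had grown 72 h with compound; data scaled between 0.29 uM artemisinin and DMSO wells and corrected using vehicle-only plates.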

[13] = system: TAB113; experiment: as above; details: P. falciparum in erythrocytes, SYBR Green DNA, 72 h; series mostly up to 28.7 µM
In short: as §3

[14] = system: TAB165; experiment: as above; details: P. falciparum in erythrocytes, SYBR Green DNA, 72 h; series mostly up to 28.7 µM
In short: as §3

[15] = system: W2; experiment: as above; details: P. falciparum in erythrocytes, SYBR Green DNA, 72 h; series mostly up to 28.7 µM
In short: as §3

[16] = system: CRL-7250; experiment: qHTS assay to identify novel small-molecules to repurpose for Merkel cell carcinoma treatment (AID 1296009); details: MCC and control cell lines, CellTiter-Glo viability, 72 h; at 44.8 µM (top of the series) unless noted; further: nearly all actives have a fitted effect of over 60% in size; further: potency means the concentration at half of the fitted maximal effect
In short: as §2

[17] = system: MCC-26; experiment: as above; details: MCC and control cell lines, CellTiter-Glo viability, 72 h; series mostly up to 46 µM
In short: as §2

[18] = system: NIH3T3; experiment: as above; details: MCC and control cell lines, CellTiter-Glo viability, 72 h; at 44.8 µM (top of the series) unless noted
In short: as §2

[19] = system: C33A; experiment: Primary qHTS to identify gynecologic anti-cancer compounds using libraries of approved drugs and bioactive compounds (AID 1345084); details: Gynecologic cancer cell panel viability, ATPlite luminescence, 48 h; series mostly up to 57.5 µM; further: on the % scale 0 is the no-effect control and ±100 the full control effect; nearly all actives have a fitted effect of over 55% in size
In short: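 Five-concentration response, 48 h; readout is ATP-driven luciferase luminescence.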

[20] = system: HEK293T; experiment: qHTS assay to identify novel small-molecules to repurpose for Merkel cell carcinoma treatment (AID 1296009); details: MCC and control cell lines, CellTiter-Glo viability, 72 h; at 44.8 µM (top of the series) unless noted; further: nearly all actives have a fitted effect of over 60% in size; further: potency means the concentration at half of the fitted maximal effect
In short: as §2

CCCC[N+]1(C)[C@H]2CC(OC(=O)[C@H](CO)c3ccccc3)C[C@H]1[C@H]1O[C@H]12 (stereo not given in full)
inactive: max response [1] -3.26% | max response [2] -1.83% | outcome [3] | max response [4] -2.74% | max response [5] -3.27% | outcome [6] | Potency [7] | Potency [8] | Potency [9] | Potency [10] | Potency [11]

Cc1cc(O)ccc1Cl
inactive: Potency [12] | Potency [13] | Potency [14] | Potency [15] | outcome [1] | max response [2] 0.405% | max response [3] 2.83% | max response [4] -3.49% | outcome [5] | outcome [16] | Potency [7] | Potency [17] | Potency [8] | Potency [9] | outcome [18] | Potency [10] | Potency [11] | Potency [19]

CC(=O)N(C)c1cccc(-c2ccnc3c(C(=O)c4cccs4)cnn23)c1
inactive: max response [1] -13.2% | outcome [1] | max response [2] -28% and -16.5% | max response [3] 3.39% | outcome [3] | max response [4] -3.54% | outcome [4] | max response [5] -0.872% and 2.98% | outcome [16] | outcome [6] | Potency [7] | Potency [17] | Potency [8] | Potency [9] | Potency [10] | Potency [11] | Potency [19]

CCC(=O)OC1CCC2C3CCC4=CC(=O)CC[C@@]4(C)C3CC[C@]12C (stereo not given in full)
inactive: max response [1] -4.7% | outcome [2] | outcome [3] | outcome [4] | max response [5] 4.81% | outcome [6] | outcome [20] | Potency [7] | Potency [8] | Potency [9] | Potency [10] | Potency [11]

CCCCC(CC)COC(=O)c1ccccc1C(=O)OCC(CC)CCCC (stereo not given)
inactive: max response [1] -5.66% | outcome [2] | outcome [3] | max response [4] -15.4% | max response [5] -8.2% | outcome [6] inactive [at 92 µM] | outcome [20] inactive [at 92 µM] | Potency [7] | Potency [8] | Potency [9] | Potency [10] | Potency [11] | Potency [19]

COC1=C[C@@H]2[C@@H]3Cc4ccc(OC)c(O)c4[C@]2(CCN3C)CC1=O
inactive: outcome [1] | max response [2] 1.05% and -3.7% | max response [3] -2.22% | outcome [3] | max response [4] 1.47% | outcome [4] | outcome [5] | outcome [16] | outcome [6] | Potency [7] | Potency [17] | Potency [8] | Potency [9] | outcome [18] | Potency [10] | Potency [19]

Cc1ccccc1-n1c(Cn2ncc3c(N)ncnc32)nc2cccc(C)c2c1=O
inactive: max response [1] -1.16% | outcome [1] | outcome [2] | outcome [3] | outcome [4] | max response [5] 1.98% | outcome [5] | outcome [16] | outcome [6] | outcome [20] | Potency [9] | outcome [18] | Potency [19]
active: Potency [7] 13.2 µM | Potency [10] 1.32 µM

O=c1[nH]c2ccc(Cl)cc2c(N[C@@H]2CN3CCC2CC3)c1-c1nc2ccccc2[nH]1
inactive: max response [2] -122% | Potency [19]
active: Potency [1] 2.35 µM and 6.51 µM | Potency [2] 0.059 µM | Potency [3] 16.6 µM | Potency [4] 3.72 µM | Potency [5] 83.3 nM and 206 nM | Potency [7] 4.18 µM | Potency [17] 7.43 µM | Potency [8] 0.743 µM | Potency [9] 2.64 µM | Potency [10] 5.9 µM | Potency [11] 1.48 µM

CC(C)N(CCNC(=O)CN1CCCC1=O)C(C)C
inactive: max response [1] 4.66% and -0.977% | max response [2] 4.1% and 1.15% | max response [3] -6.79% and -2.04% | max response [4] -4.8% | outcome [4] | max response [5] 2.3% | outcome [5] | Potency [7] | Potency [8] | Potency [9] | outcome [18] | Potency [10] | Potency [11] | Potency [19]

Cc1ccccc1-n1c(Cn2cnc3c(N)ncnc32)nc2cccc(C)c2c1=O
inactive: outcome [2] | max response [3] -10.3% | max response [4] 0.515% | max response [5] -1.65% | outcome [20] | Potency [19]
active: Potency [1] 833 nM | Potency [2] 1.48 µM | Potency [3] 0.59 µM | Potency [4] 1.32 µM | Potency [5] 2.64 µM | Potency [17] 6.62 µM | Potency [10] 3.72 µM

CC(O)CN1CCN(CC(=O)[O-])CCN(CC(=O)[O-])CCN(CC(=O)[O-])CC1.[Gd+3] (stereo not given)
inactive: outcome [1] | max response [2] -21.1% | max response [3] -14.5% | max response [4] -2.15% and -0.0896% | max response [5] -1.05% | outcome [16] | Potency [7] | Potency [17] | Potency [8] | Potency [9] | Potency [10] | Potency [11] | Potency [19]

Cc1nc(-c2ccc(-c3ccc(C(=O)N4CCc5cc6c(cc54)C4(CCN(C)CC4)CO6)cc3)c(C)c2)no1
inactive: max response [1] -11.3% | max response [2] 4.59% | outcome [3] | max response [4] 2.18% | max response [5] 1.47% | outcome [6] | Potency [7] | Potency [8] | Potency [9] | Potency [10] | Potency [11]

C[C@H]([C@H](O)CCC(C)(C)O)[C@H]1CC[C@@]2(O)C3=CC(=O)[C@@H]4C[C@@H](O)[C@@H](O)C[C@]4(C)[C@@H]3CC[C@]12C
inactive: max response [1] -2.7% | outcome [2] | outcome [3] | max response [4] -1.89% | outcome [5] | outcome [6] | outcome [20] | Potency [7] | Potency [17] | Potency [8] | Potency [9] | outcome [18] | Potency [10] | Potency [11]
